Screening data (PubChem BioAssay)
D2 ag-1 – Beta-Arrestin HTS for Positive Allosteric Modulators of the Human D2 Dopamine Receptor: Agonists; D(2) dopamine receptor (Homo sapiens), P14416; DiscoveRx PathHunter D2 beta-arrestin, luminescence, 90 min; 100% = 57 uM dopamine signal; activation, % (concentration not given with the values); 360,000 compounds, 0.084% hits; AID 624465, 2012; in the data active = activation above about 40%
Target sequence (P14416 whole entry, looked up): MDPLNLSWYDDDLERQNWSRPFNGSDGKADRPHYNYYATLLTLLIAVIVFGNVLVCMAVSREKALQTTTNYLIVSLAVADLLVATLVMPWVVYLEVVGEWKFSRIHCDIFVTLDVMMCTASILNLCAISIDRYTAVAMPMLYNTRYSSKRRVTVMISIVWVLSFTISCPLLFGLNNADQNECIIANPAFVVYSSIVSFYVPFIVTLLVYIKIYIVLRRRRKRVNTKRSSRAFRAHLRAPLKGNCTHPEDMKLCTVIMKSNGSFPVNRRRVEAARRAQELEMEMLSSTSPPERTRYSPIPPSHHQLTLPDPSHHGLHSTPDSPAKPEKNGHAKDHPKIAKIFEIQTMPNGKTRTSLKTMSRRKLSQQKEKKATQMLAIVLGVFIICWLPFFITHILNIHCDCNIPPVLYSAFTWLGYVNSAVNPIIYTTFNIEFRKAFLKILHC
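Agonist mode: compounds alone added to overnight-plated D2 PathHunter cells for 90 min at 37 C, with 57 uM final dopamine (EC100) defining full response. Beta-arrestin recruitment detected by chemiluminescent reagent, read after 1 h at ambient temperature.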
D2 PAM-1 – HTS Assay for Positive Allosteric Modulators of the Human D2 Dopamine Receptor: Primary Screen for Potentiators | potentiation, % at 10 µM | 340,000 compounds, 0.34% hits | D(2) dopamine receptor (Homo sapiens), P14416 | HEK293 T-REx D2, calcium flux, EC20 dopamine potentiation;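 active = potentiation over 3 SD above the plate norm, cut at about 30% in these data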; also: 0% is about no effect
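Calcium flux readout, no-wash dye, 1 read/s. Inducible HEK293 Trex D2 line, overnight 30 C. Compound alone 180 s (agonist flags), then EC20 dopamine, another 180 s to score potentiation.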
D2 antag – HTS Assay for Allosteric Antagonists of the Human D2 Dopamine Receptor: Primary Screen for Antagonists | D(2) dopamine receptor (Homo sapiens), P14416 | HEK293 TREx D2 cells, calcium flux, dopamine EC80 | inhibition, % at 10 µM | 340,000 compounds, 2% hits | AID 485344, 2010; in the data active = inhibition above about 30%; inactive = below that, where a call was filed; also: 0% is about no effect
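HEK293 T-REx D2 cells, tet-induced, calcium dye no-wash. Cpd pintool add, 180 s kinetic, then EC80 DA, 180 s kinetic. Ca flux read.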
D2 PAM-2 – Beta-Arrestin HTS for Positive Allosteric Modulators of the Human D2 Dopamine Receptor: Potentiators; DiscoveRx D2 beta-arrestin cells, luminescence, 90 min; 100% = 57 uM dopamine signal; potentiation, % (test concentration not listed); 360,000 compounds, 0.23% hits; AID 624464, 2012; in the data active = potentiation above about 50%
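PathHunter D2 cells, attached overnight at 37 deg C, received compound in DMSO plus dopamine at EC20 (50 nM final) for 90 min at 37 deg C. Beta-arrestin recruitment was read as luminescence after 1 h with detection reagent at ambient temperature.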
D2 ag-2 – HTS Assay for Allosteric Agonists of the Human D2 Dopamine Receptor: Primary Screen for Agonists; activation, % at 2 µM; D(2) dopamine receptor (Homo sapiens), P14416; 340,000 compounds, 0.53% hits; AID 485358, 2010; HEK293 T-REx D2 cells, calcium flux agonist mode;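 active = activation over 3 SD above normal in the single-dose calcium agonist read, cut at about 30% in these data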; also: 0% is about no effect
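Agonism scored from kinetic calcium signal (1 read/sec, 180 s) following compound pin transfer, after a 10 s baseline. Cells: HEK293 Trex line expressing inducible D2 receptor coupled to calcium, dye-loaded after overnight culture at 30 C.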
Starred values were filed as active, the others as inactive; u = inconclusive; x = not tested or not shown. Shown are actives, neighbours in structure and some others; about 2.4% of the full set was active somewhere.

SMILES	D2 ag-1	D2 PAM-1	D2 antag	D2 PAM-2	D2 ag-2
Cc1ccc2nc(NCCC(=O)O)nc(-c3ccccc3)c2c1	-3	31*	-7	-1	4
COc1ccc(C(C(=O)NC2CCCC2)N(C(=O)c2ccoc2C)c2ccc(C)cc2)cc1 (stereo not given)	-1	-4	50*	-17	-1
COC(=O)c1ccc(NC(=O)CSc2nccn2Cc2ccc(Cl)cc2)cc1	x	-3	x	x	-1
Cc1ccc(N=C(NOC(=O)c2ccccc2)c2nonc2N)c(C)c1	11	-1	-19	95*	0
CCC(C(=O)Nc1ccc(C)c(C)c1)n1c(=O)c(C(F)(F)F)nc2ccccc21 (stereo not given)	x	2	x	x	x
COc1ccccc1NC(=O)CNC(c1ccccc1)c1ccccc1	-3	x	36*	-6	-1
CCCCCC[N+](C)(C)CC/C=C1/c2ccccc2Sc2ccc(Cl)cc21	3	-26	75*	-9	-2
COCc1ccc(CN2CCC(C(=O)Nc3cccc(-c4cccc(Cl)c4)c3)CC2)o1	-1	-14	34*	-21	0
Clc1ccccc1CN(Cc1ccccc1)C(c1cccs1)c1nnnn1C1CCCC1 (stereo not given)	-5	-6	50*	-17	0
COc1ccc(Cc2c(-c3cccc(Cl)c3)nc3ccc(C)cn23)c(C)c1	-3	x	x	-7	x
N#Cc1c(NC(=O)CSc2nc(-c3ccco3)cc(C(F)(F)F)n2)sc2c1CCCC2	0	44*	-5	6	0
CS(=O)(=O)Cc1ccc(C(=O)NC2CCN(Cc3ccccc3)C2)cc1 (stereo not given)	2	-11	27	-11	0
COC(=O)c1cc(C(=O)OC)cc(-n2c(C)cc(C(=O)COC(=O)CNS(=O)(=O)c3ccc(C)cc3)c2C)c1	-1	-18	60*	-2	-1
COc1ccccc1CNC(=O)COC(=O)c1n[nH]c2ccccc12	-1	-2	-4	-8	-1
Cc1ccc(N2C(=O)[C@@H]3CSC(c4ccc(C(F)(F)F)cc4)N3C2=O)cc1 (stereo not given in full)	x	4	x	x	-1
CCOc1ccc(S(=O)(=O)N2CCN(C(=O)c3cccn3C)CC2)cc1	8	31*	-5	-13	-1
COc1ccc(C(=O)C2CCCN(Cc3cn[nH]c3-c3ccc(F)cc3)C2)cc1OC (stereo not given)	2	4	6	-19	0
Cc1ccc(-c2nc(NC(=O)CSc3ncnc4sc5c(c34)CCC(C)C5)ns2)cc1 (stereo not given)	x	4	x	x	0
COc1ccccc1C(=O)Nc1ccnn1C1CCN(Cc2cc(C)c(C)cc2C)CC1	-6	-23	53*	-36	0
COC(=O)c1ccc(CNC(=O)c2ccc(S(=O)(=O)N(C)c3ccccc3OC)cc2)cc1	10	-21	49*	0	1
COc1ccc(CC(=O)N2CCc3cc(OC)c(OC)cc3C2COc2ccc(F)cc2)cc1 (stereo not given)	x	-9	x	x	0
O=C(Nc1ccsc1C(=O)NC1CCCCC1)c1ccccc1	0	2	31*	-12	-1
CNC(=O)c1c(NC(=O)c2cc(=O)c3ccccc3o2)sc2c1CCC2	x	-7	x	x	1
CC(C)Cn1c(CCCNC(=O)c2ccc(F)cc2)nc2ccccc21	-2	-26	31*	-9	-2
Cc1ccc(-c2c[n+](CC(=O)Nc3ccccc3C)c3n2CCC3)cc1	-2	-22	28	-29	0
SMILES	D2 ag-1	D2 PAM-1	D2 antag	D2 PAM-2	D2 ag-2
CCOC(=O)N1CCN(C(=O)Nc2ccc3oc(C)nc3c2)CC1	7	x	44*	u	1
Cc1ccc(Nc2cc(C)c(C#N)c3nc4ccccc4n23)c(C)c1	x	-3	x	x	x
COc1ccc(CCNC(=O)c2[nH]c(C)c(C(C)=O)c2C)cc1OC	0	1	38*	-14	-1
O=C(O)c1ccc([N+](=O)[O-])cc1	-1	x	x	-3	x
O=C(NCc1ccccc1F)C1CCN(c2nn3cc(-c4ccc(F)cc4)nc3s2)CC1	x	-3	x	x	0
COc1ccccc1N(C)S(=O)(=O)c1ccc(C(=O)NCC(C)C)cc1	0	13	-13	-6	0
O=C(/C=C/c1ccc(OC(F)F)cc1)OCC(=O)N1CCC(c2ccccc2)=N1	-1	-4	39*	3	3
Cc1c(Cl)cccc1NC(=O)CN1C(=O)COc2ccc(S(=O)(=O)Nc3ccccc3)cc21	x	-5	x	x	0
O=C(NCCSCc1ccco1)Nc1cc(Cl)cc(Cl)c1	-1	-13	30*	-17	2
CCN(C(=O)c1sc2nc3n(c(=O)c2c1C)CCCC3)c1ccccc1F	x	-5	x	x	1
COc1cc(NC(=O)CCC(=O)Nc2ccc3nc(N4CCOCC4)cc(C)c3c2)cc(OC)c1OC	-4	-20	31*	-10	-1
COc1ccc(OC)c(NC(=O)C(C)N2c3cccc4cccc(c34)S2(=O)=O)c1 (stereo not given)	1	12	34*	6	0
Cc1ccsc1/C=N/NC(=O)c1nnn(-c2nonc2N)c1-c1ccc2c(c1)OCO2	-2	-6	2	0	1
Brc1ccccc1OCCCN1CCCCCC1	-2	-18	46*	-16	0
CC(=O)Nc1ccc(Sc2ncccc2C(=O)Nc2ccc(F)cc2)cn1	0	6	2	-4	33*
COc1ccc(CC2(CO)CCN(C(C)COc3ccccc3)CC2)cc1 (stereo not given)	49*	x	x	25	x
CCOC(=O)c1cc(C)[nH]c(=O)c1C#N	-1	7	-17	62*	0
Cc1cc(C)cc(NC(=O)[C@H](NC(=O)[C@@H]2Cc3ccccc3CN2)c2ccccc2)c1	-3	-20	40*	-21	0
Cc1ccc(C)c(NC(=O)CN2C(=O)C3(SCC(=O)N3c3ccc(C)c(C)c3)c3ccccc32)c1 (stereo not given)	x	5	x	x	-2
CCn1cc(C(=O)NCCc2ccc(OC)c(OC)c2)c(=O)c2cc(S(=O)(=O)N3CCOCC3)ccc21	-1	6	3	5	-3
CCSc1nc2ccccc2n1CC(=O)OC	-4	0	-6	-6	0
COc1ccccc1CNS(=O)(=O)c1cnc(N)nc1	x	5	x	x	1
CC1CCN(c2oc(-c3cccs3)nc2S(=O)(=O)c2ccc(Cl)cc2)CC1	x	-10	x	x	-1
O=C(NCc1cccnc1)c1cn(-c2ccccc2)nc1-c1ccccc1	-5	-26	44*	-22	-1
Cc1cccc(-c2nc(CSCC(=O)N3CCN(c4ccccc4)CC3)c(C)o2)c1	x	0	x	x	2
CCOc1ccc(CNS(=O)(=O)c2ccc(-c3coc(C)n3)cc2)cc1OC	x	-12	x	x	1
COc1cccc(C(=O)c2cn(CC(=O)Nc3ccc4c(c3)OCCO4)c3nc(C)ccc3c2=O)c1	x	-3	x	x	0
